Inconclusive results are not listed. A call without a number means that no potency is given here. A number with no mark means an inactive call. Calls of active or inactive are those of the source. Calls follow the shape of the dose curve; as a rule, active = well fitted curve in the direction sought with a large enough effect in the repeat runs; inconclusive = weak or mixed curves; inactive = no such curve, though single readings can be large; an effect the other way counts as inactive or inconclusive.
Experiments:
[1] = A CellTox Green Cytotoxicity Assay to monitor cytotoxicity in HEK293 cells - 40 hour (AID 1224871); also: nearly all actives have a fitted effect of over 45% in size; also: potency is read from the fitted curve at half-maximal effect
How it was run: (§1)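 Dead-cell fluorescence measured kinetically: asymmetric cyanine dye, HEK293, 600 cells/well, 5 h settle, 23 nL cpd/DMSO, 37 C, reads 0–40 h every 8 h.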

[2] = qHTS RealTime-Glo MT Cell Viability Assay in HEK293 cells - 16 hour (AID 1224872); also: nearly all actives have a fitted effect of over 50% in size; also: potency is read from the fitted curve at half-maximal effect
How it was run: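 Nonlytic real-time viability readout: viable cells convert prosubstrate to NanoLuc substrate, giving luminescence proportional to live cell number. HEK293, 600 cells/well, compound added after 5 h, continuous culture at 37 C.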

[3] = qHTS RealTime-Glo MT Cell Viability Assay in HepG2 cells - 8 hour (AID 1224873); also: nearly all actives have a fitted effect of over 55% in size; also: potency is read from the fitted curve at half-maximal effect
How it was run: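 Real-time viability: cells seeded at 600 per well together with NanoLuc and cell-permeant prosubstrate, compounds added after 5 h incubation. Luminescence tracked at 0, 8, 16, 24, 32 and 40 h of exposure.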

[4] = A CellTox Green Cytotoxicity Assay to monitor cytotoxicity in HEK293 cells - 24 hour (AID 1224875); also: nearly all actives have a fitted effect of over 45% in size; also: potency is read from the fitted curve at half-maximal effect
How it was run: as §1

[5] = A CellTox Green Cytotoxicity Assay to monitor cytotoxicity in HepG2 cells - 16 hour (AID 1224876); also: nearly all actives have a fitted effect of over 45% in size; also: potency is read from the fitted curve at half-maximal effect
How it was run: (§2)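 First, HepG2 cells (600/well) mixed with reagent were plated; second, after 5 h at 37 C they received compounds via pintool; third, fluorescence was measured at 0 h through 40 h at 8 h intervals.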

[6] = qHTS RealTime-Glo MT Cell Viability Assay in HepG2 cells - 32 hour (AID 1224877); also: nearly all actives have a fitted effect of over 55% in size; also: potency is read from the fitted curve at half-maximal effect
How it was run: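 Luminescence read-out: viable HepG2 cells reduce a prosubstrate to a NanoLuc substrate, giving a signal proportional to live cell number. Reads taken at 0, 8, 16, 24, 32 and 40 h of compound exposure at 37 C.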

[7] = A CellTox Green Cytotoxicity Assay to monitor cytotoxicity in HepG2 cells - 24 hour (AID 1224878); also: nearly all actives have a fitted effect of over 45% in size; also: potency is read from the fitted curve at half-maximal effect
How it was run: as §2

[8] = qHTS RealTime-Glo MT Cell Viability Assay in HEK293 cells - 0 hour (AID 1224880)
How it was run: (§3)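 600 HEK293 cells per well, dispensed already mixed with RealTime-Glo MT reagents. Compound dosing came 5 h later. The same wells were read for luminescence at 0, 8, 16, 24, 32 and 40 h of exposure at 37 C.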

[9] = A CellTox Green Cytotoxicity Assay to monitor cytotoxicity in HepG2 cells - 40 hour (AID 1224879); also: nearly all actives have a fitted effect of over 40% in size; also: potency is read from the fitted curve at half-maximal effect
How it was run: as §2

[10] = qHTS RealTime-Glo MT Cell Viability Assay in HEK293 cells - 40 hour (AID 1224874); details: RealTime-Glo luminescence; max response: hits give low values; also: nearly all actives have a fitted effect of over 50% in size; also: potency is read from the fitted curve at half-maximal effect
How it was run: as §3

In the case of `CN1CCC(N(Cc2ccccc2)c2ccccc2)CC1`, the Potency [1] is reported as “inactive”, the Potency [2] is reported as “inactive” and the Potency [3] is reported as “inactive”. The Potency [4] was “inactive”, the Potency [5] was “inactive” and the Potency [6] was “inactive”. The Potency [7] was “inactive” and the outcome [8] was “inactive”.

With `O=NN1CCCCC1` the Potency [1] was “inactive”, the Potency [2] was “inactive” and the Potency [3] was “inactive”. For the same compound, the Potency [4] was “inactive”, the Potency [5] was “inactive” and the Potency [6] was “inactive”. For the same compound, the Potency [7] was “inactive”, the Potency [9] was “inactive” and the outcome [8] was “inactive”.

In the case of `COC(=O)C(C)Oc1ccc(Oc2ccc(Cl)cc2Cl)cc1` (centres undefined), the Potency [1] is reported as “inactive”, the Potency [2] is reported as “inactive” and the Potency [3] is reported as “inactive”. The Potency [4] was “inactive”, the Potency [5] was “inactive” and the Potency [6] was “inactive”. The Potency [7] was “inactive”, the Potency [9] was “inactive” and the outcome [8] was “inactive”.

In the case of `N#CC(CCc1ccc(Cl)cc1)(Cn1cncn1)c1ccccc1` (centres undefined), the Potency [1] is reported as 49 µM (active), the Potency [2] is reported as 21.9 µM (active) and the Potency [3] is reported as 38.9 µM (active). The Potency [10] was 17.4 µM (active), the Potency [5] was 21.9 µM (active) and the Potency [6] was 43.6 µM (active). The Potency [7] was 21.9 µM (active), the Potency [9] was 24.5 µM (active) and the outcome [8] was “inactive”.

For `Fc1cc(Br)ccc1CBr`, the Potency [1] was “inactive”, the Potency [2] was “inactive” and the Potency [3] was “inactive”. For the same compound, the Potency [4] was “inactive”, the Potency [5] was “inactive” and the Potency [6] was “inactive”. For the same compound, the Potency [7] was “inactive”, the Potency [9] was “inactive” and the outcome [8] was “inactive”.

In the case of `O=C(O)c1cccc(Cl)c1`, the Potency [1] is reported as “inactive”, the Potency [2] is reported as “inactive” and the max response [10] is reported as 4.06%. For the same compound, the Potency [4] was “inactive”, the Potency [5] was “inactive” and the Potency [6] was “inactive”. The Potency [7] was “inactive”, the Potency [9] was “inactive” and the outcome [8] was “inactive”.

In the case of `Clc1cccc(N2CCNCC2)c1`, the Potency [1] is reported as “inactive”, the Potency [2] is reported as “inactive” and the max response [10] is reported as 8.54%. The Potency [4] was “inactive”, the Potency [5] was “inactive” and the Potency [6] was “inactive”. For the same compound, the Potency [7] was “inactive” and the outcome [8] was “inactive”.

In the case of `COC(=O)c1ccccc1S(=O)(=O)NC(=O)Nc1nc(C)cc(C)n1`, the Potency [1] is reported as “inactive”, the Potency [2] is reported as “inactive” and the max response [10] is reported as 7.64%. The Potency [4] was “inactive”, the Potency [5] was “inactive” and the Potency [6] was “inactive”. For the same compound, the Potency [7] was “inactive”, the Potency [9] was “inactive” and the outcome [8] was “inactive”.

In the case of `c1cc[c]([Hg][c]2ccccc2)cc1`, the Potency [1] is reported as 34.7 µM (active), the Potency [2] is reported as 34.7 µM (active) and the Potency [10] is reported as 24.5 µM (active). The Potency [4] was 43.6 µM (active), the Potency [5] was “inactive” and the Potency [6] was “inactive”. For the same compound, the Potency [7] was 43.6 µM (active), the Potency [9] was 49 µM (active) and the outcome [8] was “inactive”.

For `O=[N+]([O-])c1cccc(O)c1`, the Potency [1] was “inactive”, the Potency [2] was “inactive” and the Potency [4] was “inactive”. For the same compound, the Potency [5] was “inactive”, the Potency [6] was “inactive” and the Potency [7] was “inactive”. The Potency [9] was “inactive” and the outcome [8] was “inactive”.

In the case of `CN(N=O)C(N)=O`, the Potency [1] is reported as “inactive”, the Potency [2] is reported as “inactive” and the max response [10] is reported as 10.1%. The Potency [4] was “inactive”, the Potency [5] was “inactive” and the Potency [6] was “inactive”. For the same compound, the Potency [7] was “inactive”, the Potency [9] was “inactive” and the outcome [8] was “inactive”.

With `CC(C=O)Cc1ccc2c(c1)OCO2` (centres undefined) the Potency [1] was “inactive”, the Potency [2] was “inactive” and the max response [10] was 0.337%. For the same compound, the Potency [4] was “inactive”, the Potency [5] was “inactive” and the Potency [6] was “inactive”. The Potency [7] was “inactive”, the Potency [9] was “inactive” and the outcome [8] was “inactive”.

With `CNNC` the Potency [1] was “inactive”, the Potency [2] was “inactive” and the max response [10] was -7.62%. The Potency [4] was “inactive”, the Potency [5] was “inactive” and the Potency [6] was “inactive”. The Potency [7] was “inactive”, the Potency [9] was “inactive” and the outcome [8] was “inactive”.

For `COC(=O)c1c(C(F)F)nc(C(F)(F)F)c(C2=NCCS2)c1CC(C)C`, the Potency [1] was “inactive”, the Potency [2] was “inactive” and the max response [10] was -16.3%. The Potency [4] was “inactive”, the Potency [5] was “inactive” and the Potency [6] was “inactive”. For the same compound, the Potency [7] was “inactive”, the Potency [9] was “inactive” and the outcome [8] was “inactive”.

In the case of `OC(c1ccccc1)(c1ccccc1)C1CCNCC1`, the Potency [1] is reported as “inactive”, the Potency [2] is reported as “inactive” and the max response [10] is reported as -12.9%. The Potency [4] was “inactive”, the Potency [5] was “inactive” and the Potency [6] was “inactive”. The Potency [7] was “inactive”, the Potency [9] was “inactive” and the outcome [8] was “inactive”.

With `N#CC(Cl)(Cl)Cl` the Potency [1] was “inactive”, the Potency [2] was “inactive” and the Potency [4] was “inactive”. The Potency [5] was “inactive”, the Potency [6] was “inactive” and the Potency [7] was “inactive”. For the same compound, the Potency [9] was “inactive” and the outcome [8] was “inactive”.

With `N#CCNCC#N` the Potency [1] was “inactive”, the Potency [2] was “inactive” and the max response [10] was 3.83%. The Potency [4] was “inactive”, the Potency [5] was “inactive” and the Potency [6] was “inactive”. For the same compound, the Potency [7] was “inactive”, the Potency [9] was “inactive” and the outcome [8] was “inactive”.

For `O=C(O)c1ccc2[nH]cc(CCCCN3CC=C(c4ccccc4)CC3)c2c1`, the Potency [1] was “inactive”, the Potency [2] was “inactive” and the max response [10] was -1.51%. For the same compound, the Potency [4] was “inactive”, the Potency [5] was “inactive” and the Potency [6] was “inactive”. For the same compound, the Potency [7] was “inactive” and the outcome [8] was “inactive”.

With `CCS(=O)(=O)CCSP(=O)(OC)OC` the Potency [1] was “inactive”, the Potency [2] was “inactive” and the max response [10] was 10.4%. For the same compound, the Potency [4] was “inactive”, the Potency [5] was “inactive” and the Potency [6] was “inactive”. The Potency [7] was “inactive”, the Potency [9] was “inactive” and the outcome [8] was “inactive”.

In the case of `Nc1n[nH]c(N)n1`, the Potency [1] is reported as “inactive”, the Potency [2] is reported as “inactive” and the Potency [4] is reported as “inactive”. The Potency [5] was “inactive”, the Potency [6] was “inactive” and the Potency [7] was “inactive”. The Potency [9] was “inactive” and the outcome [8] was “inactive”.

For `C[C@H]1CCC[C@H](O)CCCCCc2cc(O)cc(O)c2C(=O)O1`, the Potency [1] was “inactive”, the Potency [2] was 34.9 µM (active) and the Potency [10] was 24.7 µM (active). The Potency [4] was “inactive”, the Potency [5] was “inactive” and the Potency [6] was “inactive”. For the same compound, the Potency [7] was “inactive” and the outcome [8] was “inactive”.

With `ClCCOCOCCCl` the Potency [1] was “inactive”, the Potency [2] was “inactive” and the max response [10] was -5.52%. The Potency [4] was “inactive”, the Potency [5] was “inactive” and the Potency [6] was “inactive”. For the same compound, the Potency [7] was “inactive”, the Potency [9] was “inactive” and the outcome [8] was “inactive”.

For `CCCSP(=O)(OCC)Oc1ccc(Br)cc1Cl` (centres undefined), the Potency [1] was “inactive”, the Potency [2] was “inactive” and the Potency [4] was “inactive”. The Potency [5] was “inactive”, the Potency [6] was “inactive” and the Potency [7] was “inactive”. For the same compound, the Potency [9] was “inactive” and the outcome [8] was “inactive”.

For `CC(=O)Nc1cc([As](=O)(O)O)ccc1O`, the Potency [1] was “inactive”, the Potency [2] was “inactive” and the Potency [4] was “inactive”. For the same compound, the Potency [5] was “inactive”, the Potency [6] was “inactive” and the Potency [7] was “inactive”. For the same compound, the outcome [8] was “inactive”.

For `CCOP(=S)(OCC)Oc1cc(-c2ccccc2)on1`, the Potency [1] was “inactive”, the Potency [2] was “inactive” and the Potency [4] was “inactive”. The Potency [5] was “inactive”, the Potency [6] was “inactive” and the Potency [7] was “inactive”. The Potency [9] was “inactive” and the outcome [8] was “inactive”.

— PubChem BioAssay (Tox21)
